Compound activity deposited in PubChem by National Center for Advancing Translational Sciences (NCATS).
Compounds with a hit are over-represented: about 6.9% of the library has one in this group of screens.
ASM inhibitor = human S-ASM enzyme inhibition. placental ASM, HMU-PC fluorogenic substrate, 60 min. Potency, µM (series often up to 57.5 µM), most hits filed as inhibitors. AID 504937. hit rate 0.006% among 340,000. P17405
Target sequence (P17405 47-631 limits assumed): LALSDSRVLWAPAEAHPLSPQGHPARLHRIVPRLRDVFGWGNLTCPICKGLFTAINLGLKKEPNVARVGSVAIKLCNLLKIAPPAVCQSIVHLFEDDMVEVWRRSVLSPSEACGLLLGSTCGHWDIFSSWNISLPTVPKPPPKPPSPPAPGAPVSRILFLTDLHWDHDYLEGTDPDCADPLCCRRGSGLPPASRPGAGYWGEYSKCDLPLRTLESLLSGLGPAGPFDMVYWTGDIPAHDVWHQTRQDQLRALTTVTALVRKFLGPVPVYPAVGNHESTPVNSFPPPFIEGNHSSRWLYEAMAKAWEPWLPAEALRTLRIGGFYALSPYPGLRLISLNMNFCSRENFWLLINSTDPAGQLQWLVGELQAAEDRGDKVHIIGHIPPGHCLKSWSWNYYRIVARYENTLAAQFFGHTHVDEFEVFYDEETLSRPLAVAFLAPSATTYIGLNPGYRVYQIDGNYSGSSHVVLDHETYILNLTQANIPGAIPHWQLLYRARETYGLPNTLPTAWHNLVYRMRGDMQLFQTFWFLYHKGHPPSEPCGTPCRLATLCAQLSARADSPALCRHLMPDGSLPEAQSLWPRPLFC
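HMU-PC0 cleavage (9 uM final) by human placental ASM, 60 min at 37 °C following 10 min compound exposure at RT; stopped at pH 10, fluorescence Ex 386/Em 447 nm.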
SW480 rereplic = inducers of DNA re-replication in SW480 colon cancer cells. SW480 DNA re-replication, Hoechst DNA content imaging, 48 h. Potency, µM (series often up to 46.1 µM), usual class: activators. hit rate 1.8% among 340,000. AID 624297; also: nearly all actives have a fitted effect of over 55% in size
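Compounds, transferred as 23 nL by pin tool, were incubated with cells for 48 hr; DNA content per nucleus was then quantified by Hoechst staining and fluorescence plate imaging.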
KB-3-1 cytotox = KB-3-1 parental cell cytotoxicity. KB-3-1 viability, CellTiter-Glo ATP luminescence, 72 h. Potency, µM (series often up to 46.1 µM), actives largely listed as cytotoxic. hit rate 1.4% among 400,000; also: nearly all actives have a fitted effect of over 60% in size
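Multi-concentration cytotoxicity screen in KB-3-1 cells grown in DMEM lacking phenol red with 10% FBS. After 72 h at 37 °C with compound, ATP-dependent luminescence was recorded.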
KB-V1 cytotox = kills drug-selected multidrug resistant KB-V1 cells; hit rate 3.4% among 400,000; KB-V1 MDR cells viability, CellTiter-Glo, 72 h; AID 1347076; Potency, µM (highest dose often 46.1 µM), most hits filed as cytotoxic; also: nearly all actives have a fitted effect of over 60% in size
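Cytotoxicity via CellTiter-Glo luminescence after 72 h compound exposure at 37 degrees C. Cells: drug-selected KB-V1 line, DMEM phenol-red free plus 10% FBS. Compounds tested at multiple concentrations; normalized data fitted to concentration-effect curves.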
Giardia killer = kills Giardia lamblia. Giardia lamblia trophozoite viability. activity change, % at 7.66 µM, hits read low. hit rate 0.15% among 340,000. AID 540267; in the data active = activity change below about -80%; inconclusive = between about -30% and that limit;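 also: parasites exposed to compound for two days anaerobically before the ATP read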
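Luminescence from cellular ATP indicates surviving trophozoites (100 cells/well) following 48 hrs anaerobic compound treatment at 37 deg C; signal develops 15-30 min at room temperature.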
MCF10A rerep = induces DNA re-replication in MCF 10a normal breast cells; MCF 10A DNA re-replication, Hoechst nuclear intensity, 48 h; Potency, µM (titrated, usually from 46.1 µM), most hits filed as activators; hit rate 2.9% among 350,000; AID 624296; also: nearly all actives have a fitted effect of over 50% in size
Numbers stand for hits; - = inactive; ? = inconclusive; . = no result shown; [ ] = another dose, or the depositor's remark. Unless noted, calls follow the shape of the dose curve; as a rule, active = well fitted curve in the direction sought with a large enough effect; inconclusive = small, poorly fitted or top-dose-only effect, or another doubt; inactive = no such curve, though single readings can be large; an effect the other way counts as inactive or inconclusive.

SMILES	ASM inhibitor	SW480 rereplic	KB-3-1 cytotox	KB-V1 cytotox	Giardia killer	MCF10A rerep
Cc1[nH]c(=O)[nH]c(=O)c1/C=C/C(=O)OCC(C)C	-	?	-	?	-	-
Oc1cc(Cl)c(Cl)c(Cl)c1Cl	-	-	-	-	-	15µM
Cc1ccccc1-n1c(/C=C/c2ccccn2)nc2ccccc2c1=O	-	-	-	?	-	18µM
CCc1ccc(N2NC(=O)/C(=C/C=C/c3ccco3)C2=O)cc1	-	-	-	-	-	20.6µM
Cc1ccccc1NC(=O)Cc1nc(COC(=O)Cc2ccccc2)cs1	-	-	-	?	-	-
Cc1c2ccncc2c(C)c2c1[nH]c1ccccc12	-	7.3µM	?	9.2µM	-	5.8µM
CC1OC(OC2C(O)CC(OC3C(O)CC(OC4CCC5(C)C(CCC6C5CCC5(C)C(C7=CC(=O)OC7)C(O)CC65O)C4)OC3C)OC2C)CC(O)C1O (stereo not given)	-	1.84µM	0.184µM	?	-	?
COCCCNC(=O)c1c(NC(=O)c2ccccc2Cl)n(Cc2ccccc2)c2nc3ccccc3nc12	-	10µM	-	2.6µM	-	?
CC(=O)[C@H]1CCC2C3CC[C@H]4C[C@@H](O)CC[C@]4(C)C3CC[C@@]21C (stereo not given in full)	-	-	-	?	-	-
C=CCc1cc(OC)c2c(c1)OCO2	-	-	-	-	-	-
Cc1ccccc1-n1c(O)c(C=Nc2ccc(N(C)C)cc2)c(=O)[nH]c1=O	-	?	-	2.3µM	-	-
C[C@H]1O[C@@H](OC2CC[C@]3(C=O)[C@H]4CC[C@]5(C)[C@@H](C6=CC(=O)OC6)CC[C@]5(O)[C@@H]4CC[C@]3(O)C2)CC2OC(C)(C)OC21 (stereo not given in full)	-	?	?	?	-	?
CCSc1nnc(NC(=O)c2cccn(Cc3ccc(Cl)cc3)c2=O)s1	.	.	-	-	.	.
CN(C)CCNC(=O)C(=O)NCC1OCCCN1S(=O)(=O)c1cccs1 (stereo not given)	-	?	?	-	-	-
Cc1cc(C)cc(-n2c(/C=C/c3cccc(F)c3)nc3ccccc3c2=O)c1	.	.	-	?	.	.
Cc1cc(C)cc(N2C(=O)NC(=O)/C(=C\C=C\c3ccco3)C2=O)c1	-	?	?	23.1µM	-	13µM
O=c1c2ccccc2nc(/C=C/c2ccccc2)n1-c1ccccc1O	-	?	-	-	-	?
CC(=O)OC1CC(OC2C(O)CC(OC3C(O)CC(OC4CCC5(C)C(CCC6C5CCC5(C)C(C7=CC(=O)OC7)C(O)CC65O)C4)OC3C)OC2C)OC(C)C1OC1OC(CO)C(O)C(O)C1O (stereo not given)	-	1.16µM	1.16µM	?	-	?
O=[N+]([O-])OC1CO[C@H]2C(O[N+](=O)[O-])COC12 (stereo not given in full)	.	-	.	.	.	-
CCOC(=O)NC(O)C(Cl)(Cl)Cl (stereo not given)	.	-	.	.	.	-
O=c1c2ccccc2nc(/C=C\c2ccccc2F)n1-c1ccc(O)cc1	.	.	-	-	.	.
CC(C)COC(=O)OCN1C(=O)CN(CCN2CC(=O)N(COC(=O)OCC(C)C)C(=O)C2)CC1=O	-	?	-	-	-	?
CCCC(C)C1(CC)C(=O)NC(=O)NC1=O (stereo not given)	.	-	.	.	.	-
Cc1c(C)c2c(OCC(=O)N[C@@H](C)C(=O)O)cc3c(c2oc1=O)CCC(C)(C)O3	-	-	-	-	-	-
c1ccc2c(CN3CCCCCC3)c[nH]c2c1	-	-	15µM	-	-	-
C[N+]1([O-])[C@@H]2CC[C@H]1CC(OC(=O)[C@@H](CO)c1ccccc1)C2 (stereo not given in full)	.	-	.	.	.	-
Cc1ccc(-c2cc(-c3ccc(C)cc3)[n+](C)o2)cc1	-	-	2.9µM	-	-	-
CCCCCn1c(=O)c(C(=O)Nc2cccc(C)n2)c(O)c2ccccc21	-	-	-	?	-	-
CCN(CC)CCCOC(=O)C(OC(C)C)(c1ccccc1)c1ccccc1	-	?	?	8.2µM	-	-
CCN(C(=O)COC(=O)c1cc(C)n(C2CC2)c1C)c1ccccc1	-	-	-	2.6µM	-	?
